“And” between values parts separate entries of the source, which are not always exact repeats. Identical values can stand only once. Inconclusive results are not listed. Unmarked numbers belong to inactive results. The source made the active and inactive calls. Calls come from the whole dose curve.

For the test, the target named is Neuropeptide S receptor (Homo sapiens) (UniProt Q6W5P4). Description: Confirmation Concentration-Response Assay for Antagonists of the Neuropeptide S Receptor: cAMP Signal Transduction, SAR for Probe. Particulars: CHO-NPSR cells, cAMP TR-FRET, antagonist mode; series mostly up to 47.8 µM; activity change, negative = inhibition: at the top concentration. An excerpt: NIH Chemical Genomics Center [NCGC] NIH Molecular Libraries Probe Production centers Network [MLPCN] MLPCN Grant: X01-DA026210-01 Assay Submitter (PI): Heilig, Markus Alexander NCGC Assay Overview: Neuropeptide S receptor (NPSR), previously known as GPR154, is a recently de-orphanized G protein coupled receptor. Its endogenous ligand is the 20 amino acids peptide Neuropeptide S (NPS). […] NPS and its receptor are found in various tissues. Specifically they are highly expressed in brain areas that have been implicated in modulation of arousal, stress and anxiety. Central administration of NPS in mice produces an unusual profile of activity by inducing wakefulness and arousal, while at the same time suppressing anxiety. Therefore, NPSR may represent a novel drug target for the treatment of sleep and anxiety disorders. To identify NPSR antagonists, we developed a cell-based cAMP assay. NPS can stimulate the production of cAMP in Chinese hamster ovary cells stably expressing NPS receptor. This change in intracellular cAMP level can be detected by a homogeneous LANCE cAMP assay based on the TR-FRET (time resolved fluorescence resonance energy transfer) between a europium-labeled cAMP tracer complex and a cAMP-specific antibody labeled with Alexa Fluor 647. The europium-labeled cAMP tracer complex is formed by the tight interaction between Biotin-cAMP (b-cAMP) and streptavidin labeled with Europium-W8044 chelate (Eu-SA). Light pulse at 320 nm excites the europium of the cAMP tracer and the energy emitted is transferred to the Alexa molecule bound to the cAMP antibody, generating a TR-FRET signal at 665 nm. Residual energy from the europium will produce a light at 620 nm. The native unlabeled cAMP from cell lysates competes with the europium-cAMP tracer for antibody binding and reversely reduces the emission signal of Alexa by interrupting FRET between the two labeled molecules. Both emission signals from the FRET donor (620 nm) and the acceptor (665 nm) can be detected by a plate reader in the TRF mode. Expression of result in fluorescence ratio (665 nm/620 nm) helps to normalize differences due to cell density and reagent dispensing. This assay was successfully optimized to a 1536-well plate format. Select compounds from the primary screen (AID 1461) were chosen for confirmation based on potency, efficacy, SAR, and activity across other assays in PubChem and at NCGC. Other compounds are analogs of active compounds from the primary screen.
Neuropeptide S receptor (Homo sapiens), sequence (Q6W5P4 whole entry, looked up): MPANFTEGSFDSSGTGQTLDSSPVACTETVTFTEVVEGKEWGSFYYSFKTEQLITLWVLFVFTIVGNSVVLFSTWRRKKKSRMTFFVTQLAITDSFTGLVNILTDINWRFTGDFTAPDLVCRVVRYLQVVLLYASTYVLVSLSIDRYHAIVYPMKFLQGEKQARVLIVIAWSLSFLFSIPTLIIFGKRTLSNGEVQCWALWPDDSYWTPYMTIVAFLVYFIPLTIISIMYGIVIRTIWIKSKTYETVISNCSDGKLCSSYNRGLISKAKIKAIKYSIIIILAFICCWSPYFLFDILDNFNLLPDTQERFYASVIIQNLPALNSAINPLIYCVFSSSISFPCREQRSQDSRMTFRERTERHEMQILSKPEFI
NCGC Assay Protocol Summary: A Chinese hamster ovary (CHO) cell line stably expressing the NPS receptor (CHO-NPSR) was obtained from Dr. Heilig lab at NIAAA and maintained in F-12 Kaighn's media (Invitrogen, Carlsbad, CA, 21127) supplemented with 10 % FBS, 100 units/ml penicillin, 100 ug/ml streptomycin and 250 ug/ml geneticin at 37C, 5% CO2 in a humidified atmosphere. Before the assay, aliquots of cells were frozen and stored at -135C. The assay was performed in 1536-well format. Data are reported for both the ratio of the two emission wavelengths, and also for the component 'donor' channel, Em2=620. […] IC50 values were determined from concentration-response data modeled with the standard Hill equation. NPS 1536-well assay protocol: (1) Fresh or frozen CHO-NPSR cells were suspended in F-12 Kaighn's media supplemented with 10 % FBS, 100 units/ml penicillin and 100 ug/ml streptomycin. Cells were plated at 4 ul/well (1200 cells) to white, tissue culture treated 1536-well plates, and then cultured at 37C, 5 % CO2 for 16 to 30 hours. (2) Add 23 nl/well of compound in DMSO solution. The final titration for each compound was between 0.6 nM and 46 uM. (3) Add 1 ul of stimulation reagent (1X HBSS buffer, 5 mM HEPES, 0.1% BSA, 500 uM RO-201724 (Sigma-Aldrich, B8279), 1.5% Alexa 647-labeled anti-cAMP antibody (from Perkin Elmer), 100 nM NPS) (4) Incubation at 37C, 5 % CO2 for 60 min. (5) Add 1 ul/well detection reagent. […]
For the compound `Cc1c(P(=S)(c2ccccc2)c2ccccc2)c2ccccc2n1C`, the Potency was 31.5 µM (active). `Cn1c(-c2ccccc2)c(P(=S)(c2ccccc2)c2ccccc2)c2ccccc21`: the “activity change, negative = inhibition” value was -21%. In the case of `S=P(c1ccccc1)(c1ccccc1)c1c(-c2ccccc2)[nH]c2ccccc12`, the Potency is 31.5 µM (active). The same measure, in the same setting: next, `Cc1c(P(=S)(c2ccccc2)c2ccccc2)[n+]2ccccc2n1Cc1ccccc1`: 1.99 µM (active); `Cc1c(P(=S)(c2ccccc2)c2ccccc2)[n+]2ccccc2n1CCc1ccccc1`: 2.5 µM (active). On the same count and under the same terms, next, `Cc1nc2ccccn2c1P(=S)(c1ccccc1)c1ccccc1`: 25 µM (active). Still for that read-out and setting: with `S=P(c1ccccc1)(c1ccccc1)c1c[n+](Cc2ccccc2)c2ccccn12` the figure was 9.96 µM (active); with `Cc1c(P(=S)(c2ccccc2)c2ccccc2)[n+]2ccccc2n1C/C=C/c1ccccc1`, 0.387 µM (active); with `Cc1c(P(=S)(c2ccccc2)c2ccccc2)[n+]2ccccc2n1C`, 2.23 µM (active) and 4.87 µM (active). Consider `Cc1c(P(=S)(c2ccccc2)c2ccccc2)[n+]2ccccc2n1CCCc1ccccc1`, for which the Potency is 0.772 µM (active). On the same count and under the same terms, with `Cc1[nH]c2ccccc2c1P(=S)(c1ccccc1)c1ccccc1` the figure was 39.7 µM (active).

The values above are taken from PubChem BioAssay AID2568 (National Center for Advancing Translational Sciences (NCATS), 2010).
